These results are taken from PubChem BioAssay (NCATS).

Records with an inconclusive call do not appear. Unmarked numbers belong to inactive results. Calls of active or inactive are those of the source. Unless noted, calls come from the whole dose curve; as a rule, active = well fitted curve in the direction sought with a large enough effect; inconclusive = small, poorly fitted or top-dose-only effect, or another doubt; inactive = no such curve, though single readings can be large; an effect the other way counts as inactive or inconclusive.

A short description of assay [1]: qHTS for Inhibitors of Plasmodium falciparum (DD2) proliferation (AID 504314).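 Note: parasite DNA measured by SYBR Green fluorescence after red cell lysis; plate controls were DMSO vehicle for no effect and artemisinin wells for full effect.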 Summed up: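 Quantitative HTS growth inhibition: SYBR Green I binding to parasite DNA after 72 h drug exposure of infected erythrocytes (0.3% parasitemia, 2.5% hematocrit). Signals normalized per plate to inhibitor and vehicle wells.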
Background: Quantitative high-throughput screening tests each substance at several concentrations.

Assay [2] can be described thus: qHTS for Inhibitors of Plasmodium falciparum (GB4) proliferation (AID 504315).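 Note: 0% = DMSO vehicle and -100% = 0.29 µM artemisinin control; nearly all actives have a fitted effect of over 50% in size.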 Summed up: (§1)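 Erythrocytes infected with P. falciparum line (0.3% parasitemia, 2.5% hematocrit final) incubated with compounds 72 h at 37 °C, 5% CO2; SYBR Green lysis buffer added, fluorescence read next day. Normalized to 0.29 uM artemisinin and DMSO.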
A short description of assay [3]: qHTS for Inhibitors of Plasmodium falciparum (CP250) proliferation (AID 504320).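 Note: plate controls were DMSO vehicle for no effect and 0.29 µM artemisinin control for full effect.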 Summed up: as §1
In assay [4] the target is Atrial natriuretic peptide receptor 1 (Homo sapiens) (UniProt P16066). Briefly: Natriuretic polypeptide receptor (hNpr1) antagonism - Pilot CMLD screen (AID 1347052; calls by dose curve;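 note: cGMP level read as GloSensor luciferase luminescence after agonist stimulation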; note: potency is the fitted concentration of half-maximal effect).
Assay [5] in a line: qHTS for Inhibitors of Plasmodium falciparum (HB3) proliferation (AID 504318).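 Note: 0% = DMSO vehicle and -100% = artemisinin control; nearly all actives have a fitted effect of over 60% in size.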 Summed up:
as §1

Atrial natriuretic peptide receptor 1 (Homo sapiens), sequence (P16066 whole entry, looked up): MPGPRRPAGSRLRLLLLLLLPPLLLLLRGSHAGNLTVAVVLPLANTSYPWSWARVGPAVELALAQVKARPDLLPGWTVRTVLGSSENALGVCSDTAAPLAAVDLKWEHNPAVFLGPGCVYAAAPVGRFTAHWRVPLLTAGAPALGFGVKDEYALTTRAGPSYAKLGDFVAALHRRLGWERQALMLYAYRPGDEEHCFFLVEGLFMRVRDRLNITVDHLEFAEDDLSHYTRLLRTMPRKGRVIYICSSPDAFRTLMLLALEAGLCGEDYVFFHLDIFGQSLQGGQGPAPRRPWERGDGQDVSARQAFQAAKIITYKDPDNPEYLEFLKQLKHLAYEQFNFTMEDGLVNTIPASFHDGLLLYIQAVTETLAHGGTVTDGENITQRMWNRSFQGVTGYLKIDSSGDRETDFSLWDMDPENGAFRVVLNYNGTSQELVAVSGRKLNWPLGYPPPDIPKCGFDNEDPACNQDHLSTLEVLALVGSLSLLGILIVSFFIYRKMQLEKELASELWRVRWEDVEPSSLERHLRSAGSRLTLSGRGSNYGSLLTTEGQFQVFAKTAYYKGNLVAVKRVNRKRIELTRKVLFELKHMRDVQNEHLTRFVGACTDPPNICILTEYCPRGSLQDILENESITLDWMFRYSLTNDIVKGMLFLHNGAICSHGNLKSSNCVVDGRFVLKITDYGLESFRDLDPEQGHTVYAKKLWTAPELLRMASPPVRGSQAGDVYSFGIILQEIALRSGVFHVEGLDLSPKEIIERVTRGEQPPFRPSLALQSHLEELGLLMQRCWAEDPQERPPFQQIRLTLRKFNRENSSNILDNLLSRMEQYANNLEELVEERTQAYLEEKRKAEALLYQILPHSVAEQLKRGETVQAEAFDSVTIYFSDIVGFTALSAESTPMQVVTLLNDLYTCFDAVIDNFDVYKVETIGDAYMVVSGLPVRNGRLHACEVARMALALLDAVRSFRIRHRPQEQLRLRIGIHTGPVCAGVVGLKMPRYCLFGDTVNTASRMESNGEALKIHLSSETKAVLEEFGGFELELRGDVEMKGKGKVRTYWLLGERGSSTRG

On to `C=CC(=O)N1C(=O)c2ccccc2S1(=O)=O`, for which the Potency result in assay [1], in assay [2] and in assay [3] was “inactive” in each case. The Potency in assay [4] was 2990 nM (active).

Regarding `COc1cc2c(cc1OC)[C@@]1(c3ccccc3)CCCC[C@H]1[C@@H]2NC(=O)C(F)(F)F`, the Potency entry in assay [1], in assay [2], in assay [3] and in assay [4] was “inactive” throughout.

Regarding `COC(=O)CCCC1=CC2=CC(=O)C(C)(OC(=O)c3cccs3)C(=O)C2=CN1CCc1c[nH]c2ccccc12` (stereo not drawn), the Potency result in assay [1], in assay [2], in assay [3] and in assay [4] was “inactive” throughout.

With `COc1ccc(-c2nc3c(c4c2C[C@H](c2ccccc2)OC4)CN(C(=O)C2CC2)CC3)c(C)c1`, the Potency result in assay [1], in assay [2], in assay [5], in assay [3] and in assay [4] was “inactive” throughout.

In the case of `COc1cc(OC)c([C@@H]2O[C@H](CO)[C@@H](O)[C@H](O)[C@@H]2O)c(OC)c1`, the Potency result in assay [1], in assay [2], in assay [5], in assay [3] and in assay [4] was “inactive” each time.

For `COC(=O)c1ccccc1C[C@]1(C(=O)OC)C=C[C@H](C)[C@@H](c2ccccc2)N1C(=O)C(F)(F)F`, the Potency entry in assay [1], in assay [2], in assay [5], in assay [3] and in assay [4] was “inactive” in each case.

Regarding `CCOC(=O)CN1C(=O)NC(c2cccc(F)c2)C(C(C)=O)=C1C` (stereo not drawn), the Potency result in assay [1], in assay [2], in assay [5], in assay [3] and in assay [4] was “inactive” in each case.

As to `COc1ccc(C=CNC(=O)c2ccc(OC)cc2)cc1`, the Potency entry in assay [1], in assay [2], in assay [3] and in assay [4] was “inactive” throughout.

In the case of `CC1(C)OCC([C@H](O)C2=CCCCC2=O)CO1`, the Potency entry in assay [1], in assay [2], in assay [3] and in assay [4] was “inactive” in each case.

Turning to `COC(=O)CC=C1c2ccccc2C[C@H](OC)[C@@H]1C`, the Potency entry in assay [1], in assay [2], in assay [3] and in assay [4] was “inactive” in each case.

With `COC(=O)N[C@@H](C=Cc1ccccc1)C[N+](=O)[O-]`, the Potency entry in assay [1], in assay [2], in assay [3] and in assay [4] was “inactive” in each case.

Consider `COC(=O)[C@H]1[C@@H](c2ccccc2)NC(=O)N(CCc2cc(OC)c(OC)c(OC)c2)[C@@H]1C`, for which the Potency result in assay [1], in assay [2], in assay [3] and in assay [4] was “inactive” each time.

On to `COc1ccc(O[C@H]2C=C[C@@H](c3ccccc3)O[C@H]2COC(=O)CCC(C)=NOC[C@@H](O)COCc2ccco2)cc1`, for which the Potency entry in assay [1], in assay [2], in assay [3] and in assay [4] was “inactive” throughout.

As to `COc1ccc2c(c1)O[C@@H](c1cccc(C(F)(F)F)c1)[C@H](OC(=O)NC1CCCC1)C2=O`, the Potency entry in assay [1], in assay [2], in assay [3] and in assay [4] was “inactive” each time.

As for `COC(=O)CC1c2ccccc2C(Cc2ccc3c(c2)OCO3)=C(C)N1C(=O)OC` (stereo not drawn), the Potency entry in assay [1], in assay [2], in assay [3] and in assay [4] was “inactive” each time.

Take `CC(=O)C1=C(C)N(CCC=Cc2ccccc2)C(=O)NC1c1ccccc1` (stereo not drawn): the Potency entry in assay [1], in assay [2], in assay [3] and in assay [4] was “inactive” throughout.

Take `Cc1cc2c(c(=O)o1)[C@H]1O[C@](CCCCN3C(=O)c4ccccc4C3=O)(Cc3cc(C#N)ccc31)O2`: the Potency result in assay [1], in assay [2], in assay [3] and in assay [4] was “inactive” each time.

On to `C[C@H]1[C@@H](C(=O)N2CCCC2)CC(=O)C(=NOCc2ccccc2)C[C@H]1c1ccccc1`, for which the Potency entry in assay [1], in assay [2], in assay [3] and in assay [4] was “inactive” in each case.

With `C[C@H]1Cc2c(COc3ccccc3)nc3c(c2CO1)CN(C(=O)NCc1ccco1)CC3`, the activity, negative = inhibition in assay [1] was -0.216% [at 1.12 µM]. The Potency entry in assay [2], in assay [3] and in assay [4] was “inactive” throughout.

With `CCOC(=O)[C@@]1([C@@H](NC(=O)OC)c2ccco2)CCCC1=O`, the Potency result in assay [1], in assay [2], in assay [3] and in assay [4] was “inactive” in each case.

Turning to `COc1ccc2c(c1)CO[C@H]([C@H](O)CO)[C@H]2C=Cc1ccccc1`, the Potency entry in assay [1], in assay [2], in assay [3] and in assay [4] was “inactive” throughout.

On to `O[C@H](CC#CCOc1ccccc1)COCc1ccccc1`, for which the Potency result in assay [1], in assay [2], in assay [3] and in assay [4] was “inactive” in each case.

Consider `C=CC[C@@]1(c2ccc(OC)cc2)Oc2ccccc2C2=NCCN=C21`, for which the Potency result in assay [1], in assay [2], in assay [3] and in assay [4] was “inactive” in each case.

With `C[C@@H]1CC[C@H]2C(=O)N(Cc3ccc(Cl)cc3)C[C@@H](O)CN2[C@@H]1c1cccc(Br)c1`, the Potency result in assay [1], in assay [2], in assay [3] and in assay [4] was “inactive” each time.

Turning to `COC(=O)C1=C(C(=O)OC)[C@@H]2N(CC=C(C)C)c3ccccc3[C@@]23CCC(=O)N(CCc2ccccn2)C3=N1`, the Potency entry in assay [1], in assay [2], in assay [3] and in assay [4] was “inactive” each time.

With `COc1ccc(O[C@H]2C=C[C@@H](c3ccccc3)O[C@H]2COC(=O)NCc2cccc3ccccc23)cc1`, the Potency entry in assay [1], in assay [2], in assay [3] and in assay [4] was “inactive” throughout.

Consider `CC(=O)O[C@H](C(=O)O[C@@H]1C[C@@H](CCC[C@H]2O[C@H](C(=O)OC(C)C)CC[C@@H]2C)O[C@@H](CC#N)C1)c1ccccc1`, for which the Potency result in assay [1], in assay [2], in assay [3] and in assay [4] was “inactive” in each case.

Turning to `CC1(OC(=O)CCc2ccccc2)C(=O)C=C2C=C(c3ccc(C#N)cc3)N(CC3CC3)C=C2C1=O` (stereo not drawn), in assay [1], the activity, negative = inhibition is -3.92% [at 1.12 µM]. Also, the Potency result in assay [2], in assay [3] and in assay [4] was “inactive” throughout.

For `O=C1Nc2cccc(Br)c2[C@@]12O[C@H](COc1ccccc1)CC1=CCC[C@H]12`, the Potency result in assay [1], in assay [2], in assay [3] and in assay [4] was “inactive” in each case.

As for `CC(=O)C1=CN(CCc2c[nH]c3ccccc23)C(=O)NC1c1ccccc1` (stereo not drawn), the Potency entry in assay [1], in assay [2], in assay [3] and in assay [4] was “inactive” throughout.

For the compound `C=CCN1c2ccccc2[C@]23CCC(=O)N(CCCOC(C)C)C2=NC(C(=O)OC)=C(C(=O)OC)[C@H]13`, the Potency entry in assay [1], in assay [2], in assay [3] and in assay [4] was “inactive” throughout.
